# ± gives the standard deviation of the averaged measurements. Of roughly 6,200 targets only a part is listed; those with the largest changes were picked by preference.
# Tests used:
# Assay in all cases: NP40-soluble protein abundance relative to vehicle (solubility fold change) (ratio); higher = more soluble protein in presence of AMP-PNP
# DDX52 = target: T1, DDX52 (UniProt Q9Y2R4)
# T1 sequence (whole entry): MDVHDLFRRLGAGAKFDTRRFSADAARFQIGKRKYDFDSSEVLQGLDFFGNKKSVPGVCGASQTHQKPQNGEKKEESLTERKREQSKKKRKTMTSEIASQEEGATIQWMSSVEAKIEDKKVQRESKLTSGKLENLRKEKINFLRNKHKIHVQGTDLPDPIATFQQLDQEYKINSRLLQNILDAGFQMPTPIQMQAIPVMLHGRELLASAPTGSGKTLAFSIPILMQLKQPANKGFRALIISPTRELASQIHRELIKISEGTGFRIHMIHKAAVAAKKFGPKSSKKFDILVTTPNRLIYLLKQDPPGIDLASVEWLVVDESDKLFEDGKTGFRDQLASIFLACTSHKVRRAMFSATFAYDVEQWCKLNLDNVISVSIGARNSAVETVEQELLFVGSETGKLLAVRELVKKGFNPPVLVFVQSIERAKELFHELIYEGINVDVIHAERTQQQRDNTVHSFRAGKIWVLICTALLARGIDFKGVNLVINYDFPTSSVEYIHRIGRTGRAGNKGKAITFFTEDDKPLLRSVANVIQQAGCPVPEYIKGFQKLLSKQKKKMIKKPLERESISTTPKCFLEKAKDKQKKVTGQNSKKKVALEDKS
# Outline: (§1)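 Crude Jurkat lysate, prepared by Dounce homogenisation, was exposed to eight concentrations from 0.1 to 10 mM for 10 min at room temperature and then 3 min at 37 °C. Solubilisation used 0.8% NP40 with benzonase for 60 min at 4 °C, followed by ultracentrifugation and TMT labelling of the supernatant for LC-MS/MS. After vsn normalisation of intensities, each value is the fold change against the detergent-processed vehicle within each replicate, across three independent experiments.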
# NKIRAS1 = target: T2, NKIRAS1 (UniProt Q9NYS0)
# T2 sequence (whole entry): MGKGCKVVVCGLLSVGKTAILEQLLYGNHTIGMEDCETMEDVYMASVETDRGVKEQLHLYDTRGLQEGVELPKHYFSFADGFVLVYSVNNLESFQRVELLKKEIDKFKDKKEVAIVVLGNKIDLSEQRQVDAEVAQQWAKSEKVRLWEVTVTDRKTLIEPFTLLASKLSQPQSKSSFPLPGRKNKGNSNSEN
# Outline: as §1
# POLG2 = target: T3, POLG2 (UniProt Q9UHN1)
# T3 sequence (whole entry): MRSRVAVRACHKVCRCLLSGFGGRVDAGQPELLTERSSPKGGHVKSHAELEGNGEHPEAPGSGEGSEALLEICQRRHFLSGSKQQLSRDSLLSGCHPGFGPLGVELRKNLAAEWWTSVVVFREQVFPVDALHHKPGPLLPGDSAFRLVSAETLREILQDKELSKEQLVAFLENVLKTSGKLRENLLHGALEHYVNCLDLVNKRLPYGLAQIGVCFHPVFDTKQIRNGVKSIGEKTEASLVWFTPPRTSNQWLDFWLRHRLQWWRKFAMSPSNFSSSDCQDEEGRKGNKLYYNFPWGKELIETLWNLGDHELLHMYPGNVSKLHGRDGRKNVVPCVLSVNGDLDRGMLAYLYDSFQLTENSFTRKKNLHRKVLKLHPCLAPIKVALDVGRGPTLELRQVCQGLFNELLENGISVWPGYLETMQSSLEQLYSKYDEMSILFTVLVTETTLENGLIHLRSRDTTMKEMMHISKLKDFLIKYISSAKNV
# Outline: as §1
# PRKRIP1 = target: T4, PRKRIP1 (UniProt Q9H875)
# T4 sequence (whole entry): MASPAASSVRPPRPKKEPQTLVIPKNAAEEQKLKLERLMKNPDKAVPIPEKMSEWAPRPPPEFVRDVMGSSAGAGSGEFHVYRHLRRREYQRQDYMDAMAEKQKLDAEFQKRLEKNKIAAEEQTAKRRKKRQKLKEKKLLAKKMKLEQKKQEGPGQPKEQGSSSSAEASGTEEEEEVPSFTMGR
# Outline: as §1
# SNX6 = target: T5, SNX6 (UniProt Q9UNH7)
# T5 sequence (whole entry): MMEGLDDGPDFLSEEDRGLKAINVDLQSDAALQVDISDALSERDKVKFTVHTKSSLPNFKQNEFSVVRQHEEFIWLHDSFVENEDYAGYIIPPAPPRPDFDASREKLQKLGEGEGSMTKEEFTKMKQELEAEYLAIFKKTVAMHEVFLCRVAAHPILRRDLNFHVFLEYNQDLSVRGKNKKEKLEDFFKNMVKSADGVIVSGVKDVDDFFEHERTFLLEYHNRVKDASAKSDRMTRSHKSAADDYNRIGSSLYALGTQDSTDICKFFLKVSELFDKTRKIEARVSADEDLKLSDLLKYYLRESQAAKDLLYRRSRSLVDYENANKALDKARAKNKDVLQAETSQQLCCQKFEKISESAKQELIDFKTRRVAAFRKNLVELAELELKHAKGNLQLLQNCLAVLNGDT
# Outline: as §1
# TFIP11 = target: T6, TFIP11 (UniProt Q9UBB9)
# T6 sequence (whole entry): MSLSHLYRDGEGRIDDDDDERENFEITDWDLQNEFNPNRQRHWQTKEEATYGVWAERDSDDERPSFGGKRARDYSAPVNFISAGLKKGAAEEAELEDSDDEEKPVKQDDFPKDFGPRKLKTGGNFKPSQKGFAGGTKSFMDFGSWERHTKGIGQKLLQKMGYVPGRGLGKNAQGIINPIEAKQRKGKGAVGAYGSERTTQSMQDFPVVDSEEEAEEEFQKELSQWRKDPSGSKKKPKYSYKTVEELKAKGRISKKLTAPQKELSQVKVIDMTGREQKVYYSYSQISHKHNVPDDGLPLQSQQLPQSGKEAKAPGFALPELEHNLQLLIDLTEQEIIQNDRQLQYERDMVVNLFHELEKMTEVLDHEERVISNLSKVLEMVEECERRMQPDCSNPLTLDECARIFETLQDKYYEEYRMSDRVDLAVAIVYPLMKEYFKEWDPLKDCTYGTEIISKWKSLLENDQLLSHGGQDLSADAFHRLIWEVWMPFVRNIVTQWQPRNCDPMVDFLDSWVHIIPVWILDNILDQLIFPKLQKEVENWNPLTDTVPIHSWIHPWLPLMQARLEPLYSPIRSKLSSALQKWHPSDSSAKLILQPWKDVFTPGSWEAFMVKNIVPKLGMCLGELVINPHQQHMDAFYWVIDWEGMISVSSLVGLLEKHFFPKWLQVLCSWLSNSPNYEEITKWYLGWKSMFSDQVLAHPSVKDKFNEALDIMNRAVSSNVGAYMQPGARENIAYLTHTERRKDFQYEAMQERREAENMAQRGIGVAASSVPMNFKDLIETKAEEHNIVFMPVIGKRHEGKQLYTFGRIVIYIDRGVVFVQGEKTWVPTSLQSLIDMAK
# Outline: as §1
# UniProt Q9BY77|Q9BY77-2 = target: T7, UniProt Q9BY77|Q9BY77-2
# T7 sequence (whole entry): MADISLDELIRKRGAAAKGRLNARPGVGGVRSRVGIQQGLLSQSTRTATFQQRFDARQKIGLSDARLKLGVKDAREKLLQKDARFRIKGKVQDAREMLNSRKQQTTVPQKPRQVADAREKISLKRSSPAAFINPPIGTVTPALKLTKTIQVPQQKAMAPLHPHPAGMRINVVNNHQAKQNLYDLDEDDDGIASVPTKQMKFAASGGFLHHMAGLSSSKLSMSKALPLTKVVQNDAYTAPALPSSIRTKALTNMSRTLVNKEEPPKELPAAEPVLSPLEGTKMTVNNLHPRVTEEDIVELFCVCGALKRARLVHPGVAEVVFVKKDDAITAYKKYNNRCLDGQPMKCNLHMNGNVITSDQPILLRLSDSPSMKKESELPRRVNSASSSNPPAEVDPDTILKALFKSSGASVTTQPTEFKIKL
# Outline: as §1
compound,measurement,setting,value
Nc1ncnc2c1ncn2[C@@H]1O[C@H](COP(=O)(O)OP(=O)(O)NP(=O)(O)O)[C@@H](O)[C@H]1O [adenylyl imidodiphosphate],NP40-soluble protein abundance,DDX52; concentration: 1mM,1.08 ± 0.094
same,NP40-soluble protein abundance,DDX52; concentration: 2mM,1.1 ± 0.047
same,NP40-soluble protein abundance,DDX52; concentration: 4mM,1.18 ± 0.07
same,NP40-soluble protein abundance,DDX52; concentration: 6mM,1.22 ± 0.038
same,NP40-soluble protein abundance,DDX52; concentration: 8mM,1.28 ± 0.055
same,NP40-soluble protein abundance,DDX52; concentration: 10mM,1.39 ± 0.046
same,NP40-soluble protein abundance,NKIRAS1; concentration: 1mM,1 ± 0.033
same,NP40-soluble protein abundance,NKIRAS1; concentration: 2mM,1.025 ± 0.0079
same,NP40-soluble protein abundance,NKIRAS1; concentration: 4mM,0.981 ± 0.024
same,NP40-soluble protein abundance,NKIRAS1; concentration: 6mM,0.988 ± 0.027
same,NP40-soluble protein abundance,NKIRAS1; concentration: 8mM,1 ± 0.018
same,NP40-soluble protein abundance,NKIRAS1; concentration: 10mM,0.9796 ± 0.0011
same,NP40-soluble protein abundance,POLG2; concentration: 1mM,0.994 ± 0.073
same,NP40-soluble protein abundance,POLG2; concentration: 2mM,1.03 ± 0.056
same,NP40-soluble protein abundance,POLG2; concentration: 4mM,0.996 ± 0.072
same,NP40-soluble protein abundance,POLG2; concentration: 6mM,1.06 ± 0.051
same,NP40-soluble protein abundance,POLG2; concentration: 8mM,1.07 ± 0.043
same,NP40-soluble protein abundance,POLG2; concentration: 10mM,1.05 ± 0.021
same,NP40-soluble protein abundance,PRKRIP1; concentration: 1mM,1.03 ± 0.053
same,NP40-soluble protein abundance,PRKRIP1; concentration: 2mM,1.14 ± 0.12
same,NP40-soluble protein abundance,PRKRIP1; concentration: 4mM,1.1 ± 0.11
same,NP40-soluble protein abundance,PRKRIP1; concentration: 6mM,1.14 ± 0.073
same,NP40-soluble protein abundance,PRKRIP1; concentration: 8mM,1.16 ± 0.1
same,NP40-soluble protein abundance,PRKRIP1; concentration: 10mM,1.15 ± 0.15
same,NP40-soluble protein abundance,SNX6; concentration: 1mM,0.992 ± 0.031
same,NP40-soluble protein abundance,SNX6; concentration: 2mM,1.03 ± 0.12
same,NP40-soluble protein abundance,SNX6; concentration: 4mM,0.991 ± 0.069
same,NP40-soluble protein abundance,SNX6; concentration: 6mM,1.03 ± 0.076
same,NP40-soluble protein abundance,SNX6; concentration: 8mM,1 ± 0.077
same,NP40-soluble protein abundance,SNX6; concentration: 10mM,1.03 ± 0.079
same,NP40-soluble protein abundance,TFIP11; concentration: 1mM,1.01 ± 0.028
same,NP40-soluble protein abundance,TFIP11; concentration: 2mM,1.01 ± 0.033
same,NP40-soluble protein abundance,TFIP11; concentration: 4mM,1.07 ± 0.042
same,NP40-soluble protein abundance,TFIP11; concentration: 6mM,1.08 ± 0.05
same,NP40-soluble protein abundance,TFIP11; concentration: 8mM,1.09 ± 0.015
same,NP40-soluble protein abundance,TFIP11; concentration: 10mM,1.13 ± 0.039
same,NP40-soluble protein abundance,UniProt Q9BY77|Q9BY77-2; concentration: 1mM,1 ± 0.038
same,NP40-soluble protein abundance,UniProt Q9BY77|Q9BY77-2; concentration: 2mM,1.06 ± 0.064
same,NP40-soluble protein abundance,UniProt Q9BY77|Q9BY77-2; concentration: 4mM,1.04 ± 0.042
